Counter-ions that a name gives are not always drawn. ± gives the standard deviation of the averaged measurements.

The subject of this assay is Danio rerio Tg(wt1b:EGFP) embryo, pronephros. The assay can be described thus: pronephric angle neck segment to proximal convoluted tubule (mean of left and right), fold change vs DMSO control; higher = larger pronephric angle. The following applies: 25 µM; exposure: 24-48 hpf. The essentials: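 Features are reported as fold changes against the mean of same-day DMSO-treated embryos. Before that, values more than 2 SD away from the feature mean were excluded. The embryos, dechorionated Tg(wt1b:EGFP) zebrafish, had been exposed from 24 to 48 hpf at 28.5°C to 25 μM compound in 0.5% DMSO in HEPES-buffered E3 with 0.003% PTU, and distances and angles came from 16 manually set points on maximum projections of dorsal pronephros images in Fiji.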
As for `CC(=O)c1ccc(S(=O)(=O)NC(=O)NC2CCCCC2)cc1` [Acetohexamide], the “pronephric angle neck segment” value was 0.9767 ± 0.0092. Next, `Cn1c(NCCN(CCO)CCCc2ccc([N+](=O)[O-])cc2)cc(=O)n(C)c1=O` [Nifekalant]: 0.9169 ± 0.0049. Next, `CCCCCCCN(CC)CCCC(O)c1ccc(NS(C)(=O)=O)cc1` (configuration not stated) [Ibutilide fumarate]: 0.961 ± 0.086. To `CCN(CC)CCNC(=O)COc1ccc(OC)cc1` [Mefexamide hydrochloride] belongs 1.07 ± 0.086.

With `O=C(CCCCC(=O)Nc1c(I)cc(I)c(C(=O)O)c1I)Nc1c(I)cc(I)c(C(=O)O)c1I` [Iodipamide], the “pronephric angle neck segment” value amounted to 1.0067 ± 0.00076. For `Cc1ccsc1/C=C/C1=NCCCN1C` [Morantel tartrate], the “pronephric angle neck segment” value came to 1.01 ± 0.019. To `COc1cccc2c1C(=O)c1c(O)c3c(c(O)c1C2=O)C[C@@](O)(C(C)=O)C[C@@H]3O[C@H]1C[C@H](N)[C@H](O)[C@H](C)O1` [Daunorubicin hydrochloride] belongs 1.04 ± 0.025; to `CCOC1O[C@H]([C@@H](COCc2ccccc2)OCc2ccccc2)[C@H](OCc2ccccc2)[C@H]1O` (some centres not stated) [Tribenoside], 1.01 ± 0.018. Next, `C#C[C@]1(O)CC[C@H]2[C@@H]3CCC4=CC(=O)CC[C@@H]4[C@H]3CC[C@@]21CC` [Norgestrel-(-)-D]: 1.03 ± 0.013; `O=C(O)Cc1ccccc1Nc1c(Cl)cccc1Cl` [Diclofenac sodium]: 1.63 ± 0.018; `Nc1ccc(O)c(C(=O)O)c1` [Mesalamine]: 0.971 ± 0.018.

For the compound `CC[C@H](C)C(=O)O[C@H]1CCC=C2C=C[C@H](C)[C@H](CC[C@@H]3C[C@@H](O)CC(=O)O3)[C@H]21` [Mevastatin], the “pronephric angle neck segment” value amounted to 1.73 ± 0.056.

The values above are taken from the supplement of paper PMC7366291.
